# Inconclusive results are not listed. Activity calls are given as the source filed them. Rule for the calls: active = hit-call score of the fitted dose curve at least 0.9, where 1 is the maximum; inconclusive = response in the unintended direction; inactive = score below 0.9.
# Target: human Retinoic Acid Receptor gamma (RARg) Agonism, RARG (gene 5916) (UniProt P13631)
# Assay: ERF_TW_NR_COA_hRARG: Eurofins (ERF) Nuclear Receptor (NR) Functional Coactivator Assay for human Retinoic Acid Receptor gamma (RARg) Agonism
# Method: ERF_TW_NR_COA_hRARG is a biochemical, single-readout assay that uses extracted gene-proteins in a cell-free assay. Measurements were taken 16 hours after chemical dosing in a 96-well plate. […] It is designed to measure FRET using a type of binding reporter as detected by fluorescence intensity of AM580 with fluorimetry technology.Data from the assay component ERF_TW_NR_COA_hRARG was analyzed at the assay endpoint, ERF_TW_NR_COA_hRARG, in the positive analysis fitting direction relative to DMSO as the negative control and baseline of activity. Using a type of binding reporter, gain-of-signal activity can be used to understand changes in binding as they relate to gene RARG. To generalize the intended target to other relatable targets, this assay endpoint is annotated to the nuclear receptor intended target family, where the subfamily is non-steroidal.
# Human recombinant retinoic acid receptor […] (RARgamma) receptors expressed in bacteria are used. Test compound and/or vehicle is incubated with the 25 nM receptors and binding buffer in modified Tris-HCl buffer pH 7.4 for 16 hours at 4C. Determination of the amount of complex formed is read spectrofluorimetrically (excitation:337 nm, emission:620/665 nm). Test compound-induced increase in fluorescence by 50 percent or more (>/= 50%) relative to the 0.3 uM AM580 response indicates possible RARgamma receptor agonist activity. […]
# Sequence of human Retinoic Acid Receptor gamma (RARg) Agonism, RARG (gene 5916) (P13631 whole entry, looked up): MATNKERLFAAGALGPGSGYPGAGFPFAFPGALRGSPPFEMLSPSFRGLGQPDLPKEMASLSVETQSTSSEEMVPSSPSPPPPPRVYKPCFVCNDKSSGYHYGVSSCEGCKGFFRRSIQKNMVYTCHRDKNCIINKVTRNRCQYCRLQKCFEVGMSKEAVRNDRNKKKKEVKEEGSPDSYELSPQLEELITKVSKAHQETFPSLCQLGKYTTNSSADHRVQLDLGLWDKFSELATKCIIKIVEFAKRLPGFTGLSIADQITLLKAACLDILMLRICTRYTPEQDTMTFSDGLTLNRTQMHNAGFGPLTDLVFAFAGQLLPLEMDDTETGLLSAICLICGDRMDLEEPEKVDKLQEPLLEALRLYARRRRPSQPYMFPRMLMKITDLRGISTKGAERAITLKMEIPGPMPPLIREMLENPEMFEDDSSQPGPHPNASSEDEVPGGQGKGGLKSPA
structure (smiles),measurement,value
C[C@H]1C[C@@H]2[C@H]([C@@H](O)C[C@@]3(C)[C@H]2CC[C@]3(O)C(=O)CO)[C@@]2(C)C=CC(=O)C=C12,outcome,inactive
